# Measurements as given in article PMC7862700, “An all-to-all approach to the identification of sequence-specific readers for epigenetic DNA modifications on cytosine”.
# Assays:
# Assay in all cases: DAPPL (digital affinity profiling via proximity ligation, sequencing); 10 mM Tris-HCl pH 7.5, 50 mM NaCl, 1 mM DTT, 4% glycerol, room temperature, 30 min; GST-TFs on glutathione beads, 16-mer random dsDNA library, 0.1% formaldehyde crosslink after washing; high values mean tight binding
# [1] = biological target: T1, FEV (Homo sapiens, UniProt Q99581 1-238); conditions: protein: recombinant; tags: N-terminal GST; dsDNA, one strand shown
# T1 sequence: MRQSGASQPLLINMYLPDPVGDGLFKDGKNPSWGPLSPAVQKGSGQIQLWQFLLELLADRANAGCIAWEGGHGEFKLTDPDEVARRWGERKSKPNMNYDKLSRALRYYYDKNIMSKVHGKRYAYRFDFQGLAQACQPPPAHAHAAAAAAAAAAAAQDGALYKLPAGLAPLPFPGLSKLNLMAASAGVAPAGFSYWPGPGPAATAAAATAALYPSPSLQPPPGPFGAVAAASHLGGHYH
# In short: (§1)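 In yeast, human transcription factors were expressed with a GST fusion, then pulled down on glutathione beads and given DNA barcodes. Pooled with a tag-only sample, they were exposed to 200 nmole of a 16-mer random double-stranded DNA library (Tris/NaCl/DTT/glycerol buffer, room temperature, 30 min), washed, crosslinked with 0.1% formaldehyde, proximity-ligated using BsaI/T4 ligase for 1 h at 37 °C, PCR-amplified and read on an Illumina NextSeq500. Each hexamer's frequency of reads for a factor, divided by the matching frequency for the tag-only sample, gives the binding signal.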
# [2] = biological target: ETV5 (Homo sapiens, UniProt P41161 1-510); conditions: protein: recombinant; tags: N-terminal GST; dsDNA, one strand shown
# In short: as §1
# [3] = biological target: HSF1 (Homo sapiens, UniProt Q00613 1-529); conditions: protein: recombinant; tags: N-terminal GST; chain copies: 3; dsDNA, one strand shown
# In short: as §1
# [4] = biological target: T2, SPIC (Homo sapiens, UniProt Q8N5J4 1-248); conditions: protein: recombinant; tags: N-terminal GST; dsDNA, one strand shown
# T2 sequence: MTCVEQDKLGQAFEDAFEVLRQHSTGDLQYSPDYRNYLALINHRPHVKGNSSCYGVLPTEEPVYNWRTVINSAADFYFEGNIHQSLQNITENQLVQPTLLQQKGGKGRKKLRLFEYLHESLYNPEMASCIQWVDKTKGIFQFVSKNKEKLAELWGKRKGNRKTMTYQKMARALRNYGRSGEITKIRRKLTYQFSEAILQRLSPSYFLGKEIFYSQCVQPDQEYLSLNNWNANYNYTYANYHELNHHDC
# In short: as §1
# [5] = biological target: ELF4 (Homo sapiens, UniProt Q99607 1-663); conditions: protein: recombinant; tags: N-terminal GST; dsDNA, one strand shown
# In short: as §1
# [6] = biological target: T3, ELK4 (Homo sapiens, UniProt P28324-2 1-405); conditions: protein: recombinant; tags: N-terminal GST; dsDNA, one strand shown
# T3 sequence: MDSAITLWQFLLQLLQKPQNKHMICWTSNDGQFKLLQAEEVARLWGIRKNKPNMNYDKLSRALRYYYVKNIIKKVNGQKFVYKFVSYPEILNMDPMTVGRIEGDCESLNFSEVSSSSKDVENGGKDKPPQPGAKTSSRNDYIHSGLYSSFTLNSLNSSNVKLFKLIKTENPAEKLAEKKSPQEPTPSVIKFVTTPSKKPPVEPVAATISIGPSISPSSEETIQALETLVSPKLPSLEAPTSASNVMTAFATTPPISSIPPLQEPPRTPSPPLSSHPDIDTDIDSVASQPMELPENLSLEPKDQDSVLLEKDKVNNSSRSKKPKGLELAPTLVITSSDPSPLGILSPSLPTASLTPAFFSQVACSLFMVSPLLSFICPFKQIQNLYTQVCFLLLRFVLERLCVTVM
# In short: as §1
# [7] = biological target: T4, ETV2 (Homo sapiens, UniProt O00321 1-342); conditions: protein: recombinant; tags: N-terminal GST; dsDNA, one strand shown
# T4 sequence: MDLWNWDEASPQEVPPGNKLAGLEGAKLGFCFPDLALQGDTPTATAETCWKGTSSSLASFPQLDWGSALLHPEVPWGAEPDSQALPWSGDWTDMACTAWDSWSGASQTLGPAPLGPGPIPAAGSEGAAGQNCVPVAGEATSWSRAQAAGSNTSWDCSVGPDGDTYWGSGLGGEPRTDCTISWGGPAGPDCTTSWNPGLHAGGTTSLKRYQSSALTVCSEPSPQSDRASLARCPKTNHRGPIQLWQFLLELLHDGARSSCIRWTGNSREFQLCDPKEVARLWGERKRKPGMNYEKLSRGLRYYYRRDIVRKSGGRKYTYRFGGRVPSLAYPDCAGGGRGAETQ
# In short: as §1
# [8] = biological target: T5, ELF3 (Homo sapiens, UniProt P78545 1-371); conditions: protein: recombinant; tags: N-terminal GST; dsDNA, one strand shown
# T5 sequence: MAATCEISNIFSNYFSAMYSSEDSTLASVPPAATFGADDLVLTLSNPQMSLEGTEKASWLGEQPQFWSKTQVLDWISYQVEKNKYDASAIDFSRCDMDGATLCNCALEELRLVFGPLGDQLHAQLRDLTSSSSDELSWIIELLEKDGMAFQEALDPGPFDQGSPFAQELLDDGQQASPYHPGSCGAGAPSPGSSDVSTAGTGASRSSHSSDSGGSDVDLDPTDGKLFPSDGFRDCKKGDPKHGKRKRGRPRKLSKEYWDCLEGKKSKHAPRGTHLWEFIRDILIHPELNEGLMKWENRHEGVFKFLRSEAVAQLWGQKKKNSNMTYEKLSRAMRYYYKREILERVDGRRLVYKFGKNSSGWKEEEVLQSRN
# In short: as §1
# [9] = biological target: CRX (Homo sapiens, UniProt O43186 1-299); conditions: protein: recombinant; tags: N-terminal GST; dsDNA, one strand shown
# In short: as §1
# [10] = biological target: ETV1 (Homo sapiens, UniProt P50549 1-477); conditions: protein: recombinant; tags: N-terminal GST; dsDNA, one strand shown
# In short: as §1
# [11] = biological target: T6, ERF (Homo sapiens, UniProt P50548 1-548); conditions: protein: recombinant; tags: N-terminal GST; dsDNA, one strand shown
# T6 sequence: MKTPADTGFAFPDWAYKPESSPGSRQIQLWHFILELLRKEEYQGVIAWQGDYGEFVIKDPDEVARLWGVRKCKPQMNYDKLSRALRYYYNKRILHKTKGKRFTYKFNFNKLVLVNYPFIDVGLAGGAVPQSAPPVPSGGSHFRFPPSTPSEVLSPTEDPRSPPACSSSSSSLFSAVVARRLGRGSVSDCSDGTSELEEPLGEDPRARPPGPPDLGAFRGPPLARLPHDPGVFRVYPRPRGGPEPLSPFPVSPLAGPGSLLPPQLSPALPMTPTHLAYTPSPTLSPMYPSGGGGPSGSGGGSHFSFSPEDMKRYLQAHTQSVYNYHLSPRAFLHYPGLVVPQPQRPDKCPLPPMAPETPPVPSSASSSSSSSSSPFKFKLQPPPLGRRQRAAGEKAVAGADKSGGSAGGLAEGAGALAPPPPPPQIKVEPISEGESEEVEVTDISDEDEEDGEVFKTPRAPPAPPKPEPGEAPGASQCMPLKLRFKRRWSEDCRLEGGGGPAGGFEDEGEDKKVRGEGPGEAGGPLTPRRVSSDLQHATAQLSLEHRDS
# In short: as §1
# [12] = biological target: T7, ETV3L (Homo sapiens, UniProt Q6ZN32 1-361); conditions: protein: recombinant; tags: N-terminal GST; dsDNA, one strand shown
# T7 sequence: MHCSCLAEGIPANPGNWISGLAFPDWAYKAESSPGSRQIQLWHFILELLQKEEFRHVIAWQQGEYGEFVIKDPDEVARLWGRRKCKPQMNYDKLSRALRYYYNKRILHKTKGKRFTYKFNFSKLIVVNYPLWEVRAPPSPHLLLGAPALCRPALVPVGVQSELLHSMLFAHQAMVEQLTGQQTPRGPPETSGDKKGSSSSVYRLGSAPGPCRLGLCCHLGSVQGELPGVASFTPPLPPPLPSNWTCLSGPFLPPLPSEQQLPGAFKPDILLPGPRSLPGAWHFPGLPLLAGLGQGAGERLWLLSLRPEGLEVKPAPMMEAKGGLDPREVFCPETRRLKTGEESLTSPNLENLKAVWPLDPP
# In short: as §1
# [13] = biological target: T8, ETS2 (Homo sapiens, UniProt P15036 1-469); conditions: protein: recombinant; tags: N-terminal GST; dsDNA, one strand shown
# T8 sequence: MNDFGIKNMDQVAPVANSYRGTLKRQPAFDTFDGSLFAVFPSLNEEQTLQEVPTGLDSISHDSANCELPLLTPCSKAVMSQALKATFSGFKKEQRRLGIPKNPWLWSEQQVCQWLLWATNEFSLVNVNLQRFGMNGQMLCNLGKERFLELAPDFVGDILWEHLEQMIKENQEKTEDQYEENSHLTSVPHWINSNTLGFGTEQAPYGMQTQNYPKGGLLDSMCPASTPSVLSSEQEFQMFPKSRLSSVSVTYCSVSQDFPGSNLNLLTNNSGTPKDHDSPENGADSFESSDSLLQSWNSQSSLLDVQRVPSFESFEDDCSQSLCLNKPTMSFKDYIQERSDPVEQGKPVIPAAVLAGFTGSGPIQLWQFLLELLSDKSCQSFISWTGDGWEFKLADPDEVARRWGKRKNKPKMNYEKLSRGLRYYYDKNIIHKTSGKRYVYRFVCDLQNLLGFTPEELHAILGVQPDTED
# In short: as §1
# [14] = biological target: T9, SPDEF (Homo sapiens, UniProt O95238 1-335); conditions: protein: recombinant; tags: N-terminal GST; dsDNA, one strand shown
# T9 sequence: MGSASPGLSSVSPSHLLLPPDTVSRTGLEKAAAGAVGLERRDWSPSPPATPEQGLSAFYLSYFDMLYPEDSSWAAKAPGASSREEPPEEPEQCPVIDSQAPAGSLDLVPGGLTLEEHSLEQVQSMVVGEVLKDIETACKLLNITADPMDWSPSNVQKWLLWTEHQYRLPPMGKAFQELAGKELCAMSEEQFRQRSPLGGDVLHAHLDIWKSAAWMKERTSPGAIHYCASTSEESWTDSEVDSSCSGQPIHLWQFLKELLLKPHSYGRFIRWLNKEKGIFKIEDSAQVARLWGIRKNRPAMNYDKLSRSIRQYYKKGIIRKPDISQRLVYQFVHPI
# In short: as §1
# [15] = biological target: T10, ETV7 (Homo sapiens, UniProt Q9Y603 1-341); conditions: protein: recombinant; tags: N-terminal GST; dsDNA, one strand shown
# T10 sequence: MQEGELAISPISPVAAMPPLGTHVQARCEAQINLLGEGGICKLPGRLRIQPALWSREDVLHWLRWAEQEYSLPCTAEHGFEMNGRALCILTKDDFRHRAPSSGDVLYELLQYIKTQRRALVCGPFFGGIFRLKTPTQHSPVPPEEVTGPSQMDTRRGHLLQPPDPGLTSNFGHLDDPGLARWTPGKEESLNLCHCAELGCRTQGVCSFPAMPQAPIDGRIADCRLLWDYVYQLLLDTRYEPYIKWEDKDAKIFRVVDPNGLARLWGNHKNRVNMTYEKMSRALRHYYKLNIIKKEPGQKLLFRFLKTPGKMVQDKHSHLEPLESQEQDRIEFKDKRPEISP
# In short: as §1
# [16] = biological target: T11, ELF5 (Homo sapiens, UniProt Q9UKW6-2 1-255); conditions: protein: recombinant; tags: N-terminal GST; dsDNA, one strand shown
# T11 sequence: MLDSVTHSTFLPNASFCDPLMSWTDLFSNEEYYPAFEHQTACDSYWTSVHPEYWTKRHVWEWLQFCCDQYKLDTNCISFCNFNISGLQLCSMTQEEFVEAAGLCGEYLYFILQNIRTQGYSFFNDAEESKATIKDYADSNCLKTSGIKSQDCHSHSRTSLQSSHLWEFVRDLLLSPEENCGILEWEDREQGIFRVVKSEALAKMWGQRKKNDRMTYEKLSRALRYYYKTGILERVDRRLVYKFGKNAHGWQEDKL
# In short: as §1
# [17] = biological target: T12, ETV3 (Homo sapiens, UniProt P41162-2 1-143); conditions: protein: recombinant; tags: N-terminal GST; dsDNA, one strand shown
# T12 sequence: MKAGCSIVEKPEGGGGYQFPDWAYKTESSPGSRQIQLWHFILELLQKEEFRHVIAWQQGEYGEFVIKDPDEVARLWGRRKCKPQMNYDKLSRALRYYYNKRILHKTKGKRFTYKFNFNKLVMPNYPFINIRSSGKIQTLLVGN
# In short: as §1
# [18] = biological target: ETV6 (Homo sapiens, UniProt P41212 1-452); conditions: protein: recombinant; tags: N-terminal GST; dsDNA, one strand shown
# In short: as §1
# Sequence of ETV6 (P41212 whole entry): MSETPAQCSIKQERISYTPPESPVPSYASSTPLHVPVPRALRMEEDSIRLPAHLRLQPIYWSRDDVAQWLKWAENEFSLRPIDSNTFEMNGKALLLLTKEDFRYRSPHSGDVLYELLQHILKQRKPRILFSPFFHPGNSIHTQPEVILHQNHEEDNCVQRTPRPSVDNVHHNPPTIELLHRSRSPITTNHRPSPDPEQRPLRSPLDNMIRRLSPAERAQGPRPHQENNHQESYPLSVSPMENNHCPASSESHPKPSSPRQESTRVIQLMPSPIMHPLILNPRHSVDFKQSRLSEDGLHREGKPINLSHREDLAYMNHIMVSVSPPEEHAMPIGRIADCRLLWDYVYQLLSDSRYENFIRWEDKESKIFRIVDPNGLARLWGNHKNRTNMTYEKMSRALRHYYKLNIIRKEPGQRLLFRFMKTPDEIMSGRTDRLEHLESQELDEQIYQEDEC
# Sequence of CRX (O43186 whole entry): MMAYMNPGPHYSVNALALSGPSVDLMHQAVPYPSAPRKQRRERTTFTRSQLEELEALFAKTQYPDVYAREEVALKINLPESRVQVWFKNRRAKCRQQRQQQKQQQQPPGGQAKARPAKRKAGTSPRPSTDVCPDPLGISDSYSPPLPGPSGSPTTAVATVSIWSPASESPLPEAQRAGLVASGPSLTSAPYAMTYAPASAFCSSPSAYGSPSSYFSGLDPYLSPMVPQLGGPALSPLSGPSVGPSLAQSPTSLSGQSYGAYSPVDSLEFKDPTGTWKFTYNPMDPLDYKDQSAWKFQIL
# Sequence of ELF4 (Q99607 whole entry): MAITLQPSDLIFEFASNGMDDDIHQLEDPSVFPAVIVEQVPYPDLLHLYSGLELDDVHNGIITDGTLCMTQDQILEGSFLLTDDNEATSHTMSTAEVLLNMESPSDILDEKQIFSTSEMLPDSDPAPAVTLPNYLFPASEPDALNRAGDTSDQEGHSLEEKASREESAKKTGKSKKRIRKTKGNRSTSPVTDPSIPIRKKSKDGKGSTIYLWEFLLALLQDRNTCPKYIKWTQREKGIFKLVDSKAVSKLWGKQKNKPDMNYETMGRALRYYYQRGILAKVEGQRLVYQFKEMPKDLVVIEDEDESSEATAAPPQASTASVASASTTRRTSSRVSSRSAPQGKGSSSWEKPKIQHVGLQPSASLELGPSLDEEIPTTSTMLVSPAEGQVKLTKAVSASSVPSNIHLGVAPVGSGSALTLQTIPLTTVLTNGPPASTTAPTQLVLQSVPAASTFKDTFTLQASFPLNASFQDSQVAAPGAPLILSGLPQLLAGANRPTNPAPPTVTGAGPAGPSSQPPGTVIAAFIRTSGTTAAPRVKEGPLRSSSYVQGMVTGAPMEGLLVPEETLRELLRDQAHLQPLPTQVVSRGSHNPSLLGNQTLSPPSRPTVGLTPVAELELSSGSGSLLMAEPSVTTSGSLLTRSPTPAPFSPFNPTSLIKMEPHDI
# Sequence of HSF1 (Q00613 whole entry): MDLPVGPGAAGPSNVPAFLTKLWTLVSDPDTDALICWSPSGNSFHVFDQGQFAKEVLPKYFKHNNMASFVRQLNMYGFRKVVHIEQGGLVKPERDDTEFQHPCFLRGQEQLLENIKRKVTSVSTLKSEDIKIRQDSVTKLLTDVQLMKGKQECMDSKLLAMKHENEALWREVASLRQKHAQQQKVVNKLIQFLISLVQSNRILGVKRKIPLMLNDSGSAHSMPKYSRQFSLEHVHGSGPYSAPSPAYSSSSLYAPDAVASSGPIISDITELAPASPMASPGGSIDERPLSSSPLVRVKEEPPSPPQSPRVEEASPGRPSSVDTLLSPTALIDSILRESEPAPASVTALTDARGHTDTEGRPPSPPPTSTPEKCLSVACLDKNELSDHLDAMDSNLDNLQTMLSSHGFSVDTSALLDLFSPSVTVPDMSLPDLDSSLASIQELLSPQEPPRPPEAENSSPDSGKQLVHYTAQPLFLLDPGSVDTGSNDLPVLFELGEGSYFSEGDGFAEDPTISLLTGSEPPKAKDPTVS
# Sequence of ETV5 (P41161 whole entry): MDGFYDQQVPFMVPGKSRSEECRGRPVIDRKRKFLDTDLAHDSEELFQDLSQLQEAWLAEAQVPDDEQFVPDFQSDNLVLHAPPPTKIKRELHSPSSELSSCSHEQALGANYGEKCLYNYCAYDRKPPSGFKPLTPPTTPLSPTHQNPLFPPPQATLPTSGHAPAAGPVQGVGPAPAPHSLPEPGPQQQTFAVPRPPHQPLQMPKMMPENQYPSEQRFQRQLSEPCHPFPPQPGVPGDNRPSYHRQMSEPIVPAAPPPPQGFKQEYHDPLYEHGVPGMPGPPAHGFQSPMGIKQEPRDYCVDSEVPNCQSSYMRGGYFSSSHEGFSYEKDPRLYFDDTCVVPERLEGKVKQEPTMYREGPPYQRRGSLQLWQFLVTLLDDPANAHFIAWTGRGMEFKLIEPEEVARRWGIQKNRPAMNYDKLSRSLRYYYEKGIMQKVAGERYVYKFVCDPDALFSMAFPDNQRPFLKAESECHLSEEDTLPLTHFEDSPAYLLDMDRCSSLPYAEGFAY
# Sequence of ETV1 (P50549 whole entry): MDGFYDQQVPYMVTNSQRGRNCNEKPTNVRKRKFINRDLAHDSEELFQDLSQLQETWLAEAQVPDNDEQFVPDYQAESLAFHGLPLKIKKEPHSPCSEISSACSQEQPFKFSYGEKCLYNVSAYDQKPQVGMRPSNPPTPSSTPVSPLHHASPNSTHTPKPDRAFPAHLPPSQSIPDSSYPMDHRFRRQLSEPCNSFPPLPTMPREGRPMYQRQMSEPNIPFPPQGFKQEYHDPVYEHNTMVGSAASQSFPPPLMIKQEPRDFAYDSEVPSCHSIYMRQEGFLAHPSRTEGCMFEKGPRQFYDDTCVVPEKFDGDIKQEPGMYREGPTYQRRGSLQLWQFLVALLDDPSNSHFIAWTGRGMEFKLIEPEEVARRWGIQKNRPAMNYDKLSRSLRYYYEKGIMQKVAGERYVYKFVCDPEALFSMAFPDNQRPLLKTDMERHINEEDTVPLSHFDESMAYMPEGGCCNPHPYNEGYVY
sequence,measurement,setting,value
TATGTG,binding signal,[1],"1.08 fold enrichment (6-mer frequency, TF over GST control)"
same,binding signal,[2],"1.13 fold enrichment (6-mer frequency, TF over GST control)"
same,binding signal,[3],"1.01 fold enrichment (6-mer frequency, TF over GST control)"
same,binding signal,[4],"1.22 fold enrichment (6-mer frequency, TF over GST control)"
same,binding signal,[5],"1.13 fold enrichment (6-mer frequency, TF over GST control)"
same,binding signal,[6],"1.17 fold enrichment (6-mer frequency, TF over GST control)"
same,binding signal,[7],"1.06 fold enrichment (6-mer frequency, TF over GST control)"
same,binding signal,[8],"1.16 fold enrichment (6-mer frequency, TF over GST control)"
same,binding signal,[9],"1.09 fold enrichment (6-mer frequency, TF over GST control)"
same,binding signal,[10],"1.08 fold enrichment (6-mer frequency, TF over GST control)"
same,binding signal,[11],"1.07 fold enrichment (6-mer frequency, TF over GST control)"
same,binding signal,[12],"1.02 fold enrichment (6-mer frequency, TF over GST control)"
same,binding signal,[13],"1.07 fold enrichment (6-mer frequency, TF over GST control)"
same,binding signal,[14],"1.09 fold enrichment (6-mer frequency, TF over GST control)"
same,binding signal,[15],"1.04 fold enrichment (6-mer frequency, TF over GST control)"
same,binding signal,[16],"1.01 fold enrichment (6-mer frequency, TF over GST control)"
same,binding signal,[17],"1.09 fold enrichment (6-mer frequency, TF over GST control)"
same,binding signal,[18],"1.07 fold enrichment (6-mer frequency, TF over GST control)"
